# According to PubChem BioAssay (EPA / NIEHS):
# Calls of active or inactive are those of the source. The calls were made as follows: active = hit-call score of the fitted dose curve at least 0.9, where 1 is the maximum; inactive = score below 0.9.
# Read-out: Signal transducer and activator of transcription 3 (Homo sapiens) (UniProt P40763)
# Assay: LTEA_HepaRG_STAT3: Life Technologies and Expression Analysis (LTEA) Assay for Signal transducer and activator of transcription (STAT3) using HepaRG (AID 2283529)
# Settings: mRNA level, 48 h; actives raise or lower the signal
# Procedure, shortened: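 Differentiated human HepaRG cells in serum-free induction medium were exposed in duplicate for 48 h to eight half-log concentrations up to 100 uM in 0.5% DMSO. STAT3 mRNA was quantified by TaqMan qRT-PCR, normalized to ACTB, GAPDH and POLR2A, and fitted bidirectionally against DMSO.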
# Sequence of Signal transducer and activator of transcription 3 (Homo sapiens) (P40763 whole entry, looked up): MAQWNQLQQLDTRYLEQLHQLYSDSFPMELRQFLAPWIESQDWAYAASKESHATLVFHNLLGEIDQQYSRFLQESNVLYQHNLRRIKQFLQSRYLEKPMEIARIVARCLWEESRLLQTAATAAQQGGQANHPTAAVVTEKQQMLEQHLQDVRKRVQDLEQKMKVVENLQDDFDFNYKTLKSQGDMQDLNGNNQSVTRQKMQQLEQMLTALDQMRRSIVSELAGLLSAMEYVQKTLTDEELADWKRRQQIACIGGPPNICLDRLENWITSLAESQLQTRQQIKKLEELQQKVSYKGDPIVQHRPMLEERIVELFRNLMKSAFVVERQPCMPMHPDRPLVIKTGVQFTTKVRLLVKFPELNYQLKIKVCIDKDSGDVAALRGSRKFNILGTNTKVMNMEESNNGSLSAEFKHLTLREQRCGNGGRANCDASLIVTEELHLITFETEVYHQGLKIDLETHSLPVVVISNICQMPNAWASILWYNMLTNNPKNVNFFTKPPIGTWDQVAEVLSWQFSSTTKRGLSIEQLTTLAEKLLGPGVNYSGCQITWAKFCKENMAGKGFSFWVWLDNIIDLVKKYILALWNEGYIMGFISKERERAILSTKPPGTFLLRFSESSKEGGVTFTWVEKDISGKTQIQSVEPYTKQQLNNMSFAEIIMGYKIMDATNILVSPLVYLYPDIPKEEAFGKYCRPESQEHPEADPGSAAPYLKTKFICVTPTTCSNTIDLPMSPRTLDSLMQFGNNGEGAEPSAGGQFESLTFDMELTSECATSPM
row,Compound,outcome
1,CC1=CC(=O)CC(C)(C)C1,inactive
2,CC(C)CCO,inactive
3,O=C(O)CCN(C1(C(=O)NO)CCCC1)S(=O)(=O)c1ccc(Oc2ccc(F)cc2)cc1,inactive
4,COC(=O)c1ccccc1O,inactive
5,CC(=O)OCCC(C)C,inactive
6,Clc1nc(Cl)c(Cl)c(Cl)c1Cl,inactive
7,Cc1ccc(S(=O)(=O)O)cc1C,inactive
8,CCOCCOCCOCCO,inactive
9,COC(=O)c1c(Cl)c(Cl)c(C(=O)OC)c(Cl)c1Cl,inactive
10,CC1(C)C(=O)N(Br)C(=O)N1Br,inactive
11,COC(=O)CC(=O)OC,inactive
12,CC[C@H]1CC[C@H](NCc2cc3c(cc2OC)[C@H]2C[C@H]2C(=O)N3C)[C@H](c2ccccc2)N1,inactive
13,CC(O)CN(CCN(CC(C)O)CC(C)O)CC(C)O (configuration not stated),inactive
14,O=C1CCC(N2C(=O)c3ccccc3C2=O)C(=O)N1 (configuration not stated),inactive
15,O=P(OC(CCl)CCl)(OC(CCl)CCl)OC(CCl)CCl,inactive
16,COc1cccc(-c2ccc(/C=C\CN3CCCCCC3)cc2Cl)c1,inactive
17,O=C1CCCCCN1,inactive
18,CCOCCO,inactive
19,CCN(C(=O)c1cc(C)cc(OC[C@H](C)Nc2ccncc2)c1)C(C)C,inactive
20,CCCCC(CC)COC(=O)c1ccc(C(=O)OCC(CC)CCCC)cc1 (configuration not stated),inactive
21,CNS(=O)(=O)c1cc(C(=O)N2CCC(CCN3C4CCC3CC(n3c(C)nc5ccccc53)C4)(c3cccc(F)c3)CC2)c(Cl)cc1F (configuration not stated),inactive
22,CCCCCCc1ccc(O)cc1O,inactive
23,COCCOCCOCCOC,inactive
24,CC[C@H](C)C(=O)O[C@H]1C[C@@H](C)C=C2C=C[C@H](C)[C@H](CC[C@@H]3C[C@@H](O)CC(=O)O3)[C@H]21,inactive
25,C=CC(=C)CCC=C(C)C,inactive
26,C1=CCCC=CCCC=CCC1,inactive
27,CC(C)=CCCC(C)=CC=O,inactive
28,Cn1cnc([N+](=O)[O-])c1Sc1ncnc2nc[nH]c12,inactive
29,CC(C)CC(C)(O)C#CC(C)(O)CC(C)C (configuration not stated),inactive

# Read-out: solute carrier (SLCO1B1), SLCO1B1 (gene 10599)
# Assay: LTEA_HepaRG_SLCO1B1: Life Technologies and Expression Analysis (LTEA) Assay for solute carrier (SLCO1B1) using HepaRG (AID 2283530)
# Settings: mRNA level, 48 h; actives raise or lower the signal
# Procedure, shortened: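 Differentiated human HepaRG cells were exposed for 48 h in serum-free induction medium to eight half-log concentrations, top 100 uM, in 0.5% DMSO. SLCO1B1 mRNA was measured by qRT-PCR, normalized to ACTB, GAPDH and POLR2A, and fitted bidirectionally against DMSO.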
Compound,outcome,AC50
CC1=CC(=O)CC(C)(C)C1,inactive,
CC(C)CCO,inactive,
O=C(O)CCN(C1(C(=O)NO)CCCC1)S(=O)(=O)c1ccc(Oc2ccc(F)cc2)cc1,inactive,
COC(=O)c1ccccc1O,inactive,
CC(=O)OCCC(C)C,inactive,
Clc1nc(Cl)c(Cl)c(Cl)c1Cl,inactive,
Cc1ccc(S(=O)(=O)O)cc1C,inactive,
CCOCCOCCOCCO,inactive,
COC(=O)c1c(Cl)c(Cl)c(C(=O)OC)c(Cl)c1Cl,inactive,
CC1(C)C(=O)N(Br)C(=O)N1Br,inactive,
COC(=O)CC(=O)OC,inactive,
CC[C@H]1CC[C@H](NCc2cc3c(cc2OC)[C@H]2C[C@H]2C(=O)N3C)[C@H](c2ccccc2)N1,inactive,
CC(O)CN(CCN(CC(C)O)CC(C)O)CC(C)O (configuration not stated),inactive,
O=C1CCC(N2C(=O)c3ccccc3C2=O)C(=O)N1 (configuration not stated),inactive,
O=P(OC(CCl)CCl)(OC(CCl)CCl)OC(CCl)CCl,,50 µM (active)
COc1cccc(-c2ccc(/C=C\CN3CCCCCC3)cc2Cl)c1,,74.6 µM (active)
O=C1CCCCCN1,inactive,
CCOCCO,inactive,
CCN(C(=O)c1cc(C)cc(OC[C@H](C)Nc2ccncc2)c1)C(C)C,inactive,
CCCCC(CC)COC(=O)c1ccc(C(=O)OCC(CC)CCCC)cc1 (configuration not stated),inactive,
CNS(=O)(=O)c1cc(C(=O)N2CCC(CCN3C4CCC3CC(n3c(C)nc5ccccc53)C4)(c3cccc(F)c3)CC2)c(Cl)cc1F (configuration not stated),,13.1 µM (active)
CCCCCCc1ccc(O)cc1O,inactive,
COCCOCCOCCOC,inactive,
CC[C@H](C)C(=O)O[C@H]1C[C@@H](C)C=C2C=C[C@H](C)[C@H](CC[C@@H]3C[C@@H](O)CC(=O)O3)[C@H]21,inactive,
C=CC(=C)CCC=C(C)C,inactive,
C1=CCCC=CCCC=CCC1,inactive,
CC(C)=CCCC(C)=CC=O,inactive,
Cn1cnc([N+](=O)[O-])c1Sc1ncnc2nc[nH]c12,,1.62 µM (active)
CC(C)CC(C)(O)C#CC(C)(O)CC(C)C (configuration not stated),inactive,

# Read-out: sulfotransferase 2A1 (SULT2A1), SULT2A1 (gene 6822)
# Assay: LTEA_HepaRG_SULT2A1: Life Technologies and Expression Analysis (LTEA) Assay for sulfotransferase 2A1 (SULT2A1) using HepaRG (AID 2283531)
# Settings: mRNA level, 48 h; actives raise or lower the signal
# Procedure, shortened: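 HepaRG human liver cells, 48 h exposure in serum-free induction medium to 8 half-log concentrations topping at 100 µM (0.5% DMSO), duplicate wells. SULT2A1 mRNA measured by TaqMan qRT-PCR, normalized to ACTB/GAPDH/POLR2A; bidirectional fit against DMSO.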
Compound,outcome,AC50
CC1=CC(=O)CC(C)(C)C1,inactive,
CC(C)CCO,inactive,
O=C(O)CCN(C1(C(=O)NO)CCCC1)S(=O)(=O)c1ccc(Oc2ccc(F)cc2)cc1,inactive,
COC(=O)c1ccccc1O,inactive,
CC(=O)OCCC(C)C,inactive,
Clc1nc(Cl)c(Cl)c(Cl)c1Cl,inactive,
Cc1ccc(S(=O)(=O)O)cc1C,inactive,
CCOCCOCCOCCO,inactive,
COC(=O)c1c(Cl)c(Cl)c(C(=O)OC)c(Cl)c1Cl,inactive,
CC1(C)C(=O)N(Br)C(=O)N1Br,inactive,
COC(=O)CC(=O)OC,inactive,
CC[C@H]1CC[C@H](NCc2cc3c(cc2OC)[C@H]2C[C@H]2C(=O)N3C)[C@H](c2ccccc2)N1,,50 µM (active)
CC(O)CN(CCN(CC(C)O)CC(C)O)CC(C)O (configuration not stated),inactive,
O=C1CCC(N2C(=O)c3ccccc3C2=O)C(=O)N1 (configuration not stated),inactive,
O=P(OC(CCl)CCl)(OC(CCl)CCl)OC(CCl)CCl,,79.1 µM (active)
COc1cccc(-c2ccc(/C=C\CN3CCCCCC3)cc2Cl)c1,,83.2 µM (active)
O=C1CCCCCN1,inactive,
CCOCCO,inactive,
CCN(C(=O)c1cc(C)cc(OC[C@H](C)Nc2ccncc2)c1)C(C)C,inactive,
CCCCC(CC)COC(=O)c1ccc(C(=O)OCC(CC)CCCC)cc1 (configuration not stated),inactive,
CNS(=O)(=O)c1cc(C(=O)N2CCC(CCN3C4CCC3CC(n3c(C)nc5ccccc53)C4)(c3cccc(F)c3)CC2)c(Cl)cc1F (configuration not stated),,9.92 µM (active)
CCCCCCc1ccc(O)cc1O,inactive,
COCCOCCOCCOC,inactive,
CC[C@H](C)C(=O)O[C@H]1C[C@@H](C)C=C2C=C[C@H](C)[C@H](CC[C@@H]3C[C@@H](O)CC(=O)O3)[C@H]21,inactive,
C=CC(=C)CCC=C(C)C,inactive,
C1=CCCC=CCCC=CCC1,inactive,
CC(C)=CCCC(C)=CC=O,inactive,
Cn1cnc([N+](=O)[O-])c1Sc1ncnc2nc[nH]c12,inactive,
CC(C)CC(C)(O)C#CC(C)(O)CC(C)C (configuration not stated),inactive,
